In the library only some 4.1% were active in any assay of this set; here they are far more common.
Peg3 promoter = inhibitors of Peg3 promoter; 360,000 tested, 1.7% active; inhibition, % at 20 µM; AID 588405; HeLa PEG-Prom luciferase reporter, luminescence, overnight;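 active = inhibition of at least 50% at 20 µM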
TWEAK Fn14 block = blocks TWEAK-Fn14 interaction in a reporter cell assay; 360,000 tested, 2% active; TWEAK-stimulated Fn14 reporter cells, luciferase luminescence, 8 h; inhibition, % at 10 µM; AID 1159606; in the data active = inhibition above about 50%
EBV LMP1 NFkB = reduces LMP1-driven NF-kappaB luciferase signal. LMP1-induced NF-kappaB luciferase reporter cells, luminescence. 350,000 tested, 0.69% active. inhibition, % at 12.5 µM. AID 504558; in the data active = inhibition above about 41%; inconclusive = no clear call, values can overlap the other calls;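 also: 0% = neutral control wells and 100% = reference inhibitor control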
TROY NFkB inh = blocks TROY-dependent signaling in reporter cells. 360,000 tested, 0.98% active. AID 1347056. inhibition, % at 10 µM. Q293 LMP1-TROYcd NF-kB luciferase reporter, 4 h;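 active = compounds whose plate-normalised and pattern-corrected inhibition of the luciferase reporter signal at the single screening dose is 50% or more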
Shn3 3UTR inh = inhibitors of Schnurri-3 3'UTR reporter in osteoblasts | Clone20 osteoblast Shn3 3'UTR firefly luciferase, 24 h | inhibition, % at 12.5 µM | 360,000 tested, 0.52% active;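 active = mean inhibition of at least 75% with every replicate also reaching 75%; inconclusive = mean inhibition at least 75% but some replicate below; inactive = mean inhibition below 75%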;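 also: 0% = median of neutral control wells and 100% = pilot-screen positive control compound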
MITF TRPM1 inh = inhibitors of MITF-driven TRPM1 promoter in melanoma cells. SK-MEL-5 TRPM1 promoter luciferase, 24 h. 330,000 tested, 0.83% active. inhibition, % at 12.5 µM. AID 488899;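 active = mean inhibition across replicates of 60% or more, whatever share of single replicates reaches that level; inconclusive = some that reach 60%, reason not given; inactive = mean inhibition across replicates below 60%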
Numbers without * were called inactive; ? = inconclusive; nt = no result given.

SMILES	Peg3 promoter	TWEAK Fn14 block	EBV LMP1 NFkB	TROY NFkB inh	Shn3 3UTR inh	MITF TRPM1 inh
O=C(NC1CCCC1)c1sc(=S)n2c1[nH]c(=O)c1ccccc12	28	-3	6	72*	0	12
Cc1ccc(NC(=O)CN(C)C(=O)CSc2nnc(C(F)(F)F)n2C)cc1	-8	-1	6	22	-4	9
COc1ccc(CN2CCN(Cc3cc4ccccc4o3)CC2CCO)cc1C (stereo unspecified)	21	-2	6	15	33	1
COc1ccc(Br)cc1[C@H]1[C@H]2C=CC[C@@H](C)[C@@H]2C(=O)N1Cc1ccccc1	22	8	3	16	7	-17
O=C(NC1CCCCC1)c1cc(-c2cccs2)on1	-372	-26	-37	-12	-130	-95
Oc1c(N=NC(=S)Nc2ccccc2F)c2ccccc2n1Cc1ccc(Cl)cc1	16	6	39	22	50	16
CCCCCCCC(=O)Nc1ccc(C(=O)N/N=C/c2cccc([N+](=O)[O-])c2)cc1	101*	-59	-58	-25	39	72*
FC(F)(F)c1cccc(Cn2nnnc2-c2cc(Cl)cc(Cl)c2)c1	30	-9	1	-2	39	0
CC(=O)N1CCN(c2nnc(-c3ccc(C)cc3)c3ccccc23)CC1	-18	1	-9	52*	-12	17
O=C(Nc1ccc2ncccc2c1)c1cccc(Br)c1	-339	-24	-26	-55	-83	-38
CCCS(=O)(=O)NC(=O)C1(C)CCCN(C(=O)c2ccc3ccccc3c2)C1 (stereo unspecified)	19	3	nt	2	-8	nt
Cc1sc2nc(SCC(=O)Nc3ccc(Cl)c(C(=O)O)c3)[nH]c(=O)c2c1C	-62	52*	2	25	-61	-15
Clc1cccc(Nc2nc(-c3cccnc3)cs2)c1	-279	25	-46	9	-41	-40
Cc1cccc(NC(=O)c2cnc3ccccn3c2=O)c1	-10	80*	51*	-18	12	14
Cc1nn(-c2cccc(C(=O)O)c2)c(C)c1[N+](=O)[O-]	4	3	3	2	2	-4
CCOC(=O)c1sc2nc(C)nc(NCc3ccccc3OC)c2c1C	-22	54*	17	31	65	9
CNC(=O)Nc1ccccc1C(=O)NCc1ccccc1	15	62*	7	-7	5	3
COc1ccc(CNC(=O)c2c(N)n(CCCN3CCOCC3)c3nc4ccccc4nc23)cc1	70*	22	-5	0	-12	-3
C=C(C)c1nc(N)nc(N)n1	-4	-9	-2	-25	-14	6
Cc1ccccc1Nc1ccc(S(=O)(=O)N2CCOCC2)cc1[N+](=O)[O-]	59*	5	-5	12	11	-1
CC1CC(C)CN(C(=O)CN(C)S(=O)(=O)c2ccc3c(c2)c(=O)n(C)c(=O)n3C)C1 (stereo unspecified)	6	2	1	-10	-23	-1
CCN(CC)C(=O)CSc1n[nH]c(=O)n1CCc1ccccc1	15	7	-6	2	1	2
O=C(c1ccc(C(F)(F)F)cc1)N1CCC(=O)N(C(CO)Cc2ccccc2)CC1 (stereo unspecified)	0	70*	-7	-29	0	10
O=Nc1c(O)[nH]c2ccc(Cl)c(Cl)c12	57*	19	8	13	4	40
FC(F)(F)c1cc(CCN2CCNC[C@H]2Cc2cccc3ccccc23)cc(C(F)(F)F)c1	101*	-5	2	-7	38	10
SMILES	Peg3 promoter	TWEAK Fn14 block	EBV LMP1 NFkB	TROY NFkB inh	Shn3 3UTR inh	MITF TRPM1 inh
COc1ccc(C(CNC(=O)c2ccc(S(=O)(=O)N3CC(C)CC(C)C3)cc2)N(C)C)cc1 (stereo unspecified)	71*	6	-3	-4	9	54
CC(=O)c1ccc(NC(=O)CSc2nc(N3CCOCC3)nc(N3CCOCC3)n2)cc1	-121	-20	-10	-34	-63	-12
O=C(c1ccccc1)C(CCC(CN1CCOCC1)C(=O)c1ccccc1)CN1CCOCC1 (stereo unspecified)	105*	85*	50*	51*	97*	75*
COc1ccc(CC(=O)NCCc2ccc(OC)c(OC)c2)cc1	52*	-13	3	-11	9	-7
COc1cc2ncnc(NCc3ccccc3C)c2cc1OC	10	16	18	5	3	2
O=C(COC(=O)c1ccc2c(c1)OCCO2)Nc1cccc(S(=O)(=O)N2CCOCC2)c1	-8	26	-2	56*	-8	1
CCOc1cc(C(=O)NCCCNC(=O)c2cc(OCC)c(OCC)c(OCC)c2)cc(OCC)c1OCC	16	-32	-2	-34	15	-13
O=C(O)c1ccc(S(=O)(=O)Nc2ccc(O)c(Sc3nc4ccccc4s3)c2)cc1	18	16	-15	21	43	14
Cc1ccc(S(=O)(=O)N[C@H](C(=O)OCC(=O)NC(=O)c2cccn2C)C(C)C)cc1	-8	-19	-9	6	3	-1
COc1ccc(CNC(=O)c2cccc3c(-c4cccnc4)coc23)cc1OC	19	64*	nt	50*	88*	nt
Cc1ccc(Sc2ccc(/C=C3/C(=O)NN(c4ccccc4)C3=O)o2)cc1	-2	89*	2	-12	12	-3
Cc1ccccc1NC(=O)Cc1nc(COC(=O)c2ccc(S(C)(=O)=O)c([N+](=O)[O-])c2)cs1	101*	69*	-4	46	?	73*
CC(CCc1ccco1)N(C)S(=O)(=O)c1csc(C(N)=O)c1 (stereo unspecified)	15	-12	52*	12	3	-9
CCCCCC[N+](C)(C)CCSSCC[N+](C)(C)CCCCCC	-8	1	-5	1	-6	-2
O=C(O)CSc1cc(C(=O)c2ccccc2O)cn2c(=O)c3c4c(sc3nc12)CCCC4	-26	-30	3	-11	-18	-2
CC1=C(SCc2ccccc2)C(=O)c2ccccc2C1=O	85*	88*	-1	38	78	70*
CCn1c(Cc2ccccc2)nnc1SCC(=O)Nc1ccccc1N1CCOCC1	10	1	0	2	9	2
COc1ccc(CCNc2oc(COc3ccc(Br)cc3)nc2C#N)cc1OC	35	25	0	59*	13	-1
Cc1sc2ncnc(NC3CCN(Cc4ccccc4)CC3)c2c1C	12	16	-7	31	88*	-1
O=C1OC(c2ccccc2)(c2cc(Br)c(O)c(Br)c2)c2ccccc21 (stereo unspecified)	7	33	-10	53*	-3	-4
O=C1C=C(N2CCOCC2)c2ccccc2C1=O	101*	10	12	12	97*	85*
N=c1c(-c2nc3ccccc3[nH]2)cc(C(=O)c2ccco2)nn1-c1ccccc1	29	-55	2	-35	-1	15
COc1ccc(-c2c[n+](CC(=O)OC3CC(C)CCC3C(C)C)c3n2CCC3)cc1 (stereo unspecified)	28	43	4	38	82	86*
O=C(Nc1cc(S(=O)(=O)Nc2ccc(Cl)cc2)ccc1O)c1ccc(S(=O)(=O)N2CCCCCC2)cc1	30	13	-10	57*	3	4

Source: PubChem (several laboratories)
